A short description of test [1]: NCI Yeast Anticancer Drug Screen. Data for the rad50 strain (AID 155).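 Further: 0% = growth of vehicle-only cultures of the same strain.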 The conditions noted are these: S. cerevisiae rad50 strain growth inhibition; at 50.0 µM; active compounds read high. In outline: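 Relative growth inhibition (compound vs vehicle) was measured in yeast with a defined repair-gene alteration.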
Test [2] in a line: NCI Yeast Anticancer Drug Screen. Data for the mec2-1 strain (AID 157). The conditions noted are these: S. cerevisiae mec2-1 strain, at 50.0 µM, active compounds read high. An outline of the steps:
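Compounds were applied to mec2-1 yeast cells. Their growth was then compared with that of vehicle-treated cultures to give growth inhibition.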

A short description of test [3]: NCI Yeast Anticancer Drug Screen. Data for the sgs1 mgt1 strain (AID 161).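 Further: 0% = growth of cultures given vehicle only.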 The note with it: S. cerevisiae sgs1 mgt1 strain, at 50.0 µM, active compounds read high. An outline of the steps: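 Compounds are added to genetically altered yeast, and growth is compared with cultures given vehicle alone to give percent inhibition.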
Test [4] in a line: NCI Yeast Anticancer Drug Screen. Data for the cln2 rad14 strain (AID 165).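 Further: 0% = growth equal to vehicle treated cultures.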 The conditions noted are these: S. cerevisiae cln2 rad14 strain, at 50.0 µM, active compounds read high. In outline:
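Strain: cln2 rad14 yeast, altered in cell cycle control and DNA damage repair. Read-out: growth inhibition vs vehicle.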

Test [5] is described as follows: NCI Yeast Anticancer Drug Screen. Data for the bub3 strain (AID 167). The conditions noted are these: S. cerevisiae bub3 mutant strain, at 50.0 µM, active compounds read high. An outline of the steps:
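Screening used yeast with an engineered genetic alteration affecting cell cycle control. Compound-exposed cultures were compared with vehicle cultures, and reduced growth was taken as inhibition.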

Test [6] in a line: NCI Yeast Anticancer Drug Screen. Data for the mlh1 rad18 strain (AID 175). The conditions noted are these: S. cerevisiae mlh1 rad18 strain growth inhibition; at 50.0 µM; active compounds read high. In outline:
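A repair-deficient yeast strain is exposed to test compound, and growth is scored relative to vehicle-treated controls.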

Structures are written as SMILES. The panel holds about 79,000 compounds, 15% with a hit somewhere; the sample as a whole holds those more often. Unmarked numbers belong to inactive results. Active and inactive are the calls of the source. No stated cut-off is given here; in the data, active means growth inhibition above about 70%; inactive means the rest.

As to `Cn1c(C(=O)NN)cc2cc(OCc3ccccc3)ccc21`, the growth inhibition in test [1] was 30.1%; in test [2] it was 5.75%; in test [3] it was 7.2%; in test [4], 4.55%; in test [5], 13.2%; in test [6] it was 2.4%.

In the case of `COCCOCCOCCOC(C)=O`, the growth inhibition in test [1] was 21.6%; in test [2], 12.4%; in test [3] it was 8.3%; in test [4] it was 6.2%; in test [5] it was -5.3%; in test [6], -0.65%.

As to `O=C1c2ccccc2C(=CC=C2c3ccccc3Sc3ccccc32)c2ccccc21`, the growth inhibition in test [1] is 11.9%; in test [2] it was 25.9%; in test [3], -35%; in test [4] it was 9.55%; in test [5] it was 24.2%; in test [6], -5.75%.

Regarding `CCOC(=O)c1ccccc1NC`, the growth inhibition in test [1] is -8.65%; in test [2] it was -7.4%; in test [3] it was -12.1%; in test [4], -4.9%; in test [5], -23.4%; in test [6], -26.1%.

Turning to `Cn1c2c(c(=O)n(C)c1=O)CCC(=O)N2`, the growth inhibition in test [1] was 4.95%; in test [2], 0.7%; in test [3], -6.5%; in test [4] it was -32.6%; in test [5], -2.4%; in test [6], -9.4%.

Turning to `COc1ccc(-c2csc(N)n2)cc1OC`, the growth inhibition in test [1] is 2.15%; in test [2], -3.9%; in test [3], 4.4%; in test [4] it was -66.7%; in test [5], -10.4%; in test [6], 1.9%.

With `CCOC(=O)C1(N)CC1`, the growth inhibition is 4.65% in test [1]; 7.1% in test [2]; 2.8% in test [3]; -10% in test [4]; -11.4% in test [5]; 17.2% in test [6].

In the case of `CN(C)c1ccc(/C=C/C=C/C(=O)c2ccccc2)cc1`, the growth inhibition in test [1] is -5.35%; in test [2], 16.2%; in test [3], -0.1%; in test [4], 5.55%; in test [5], -13.8%; in test [6], -7.4%.

Consider `COc1cc(SC)c(OC)cc1C`, for which the growth inhibition in test [1] is 4.15%; in test [2] it was 0.65%; in test [3], -12.4%; in test [4] it was -22.4%; in test [5], -6%; in test [6], 4.85%.

Turning to `NC(N)=N/N=C1/C(=O)N(C2CCCCCC2)C(=O)C1C(=O)NC1CCCCCC1` (stereo unspecified), the growth inhibition in test [1] is 35.8%; in test [2], 5.3%; in test [3], 14.9%; in test [4], 23.9%; in test [5], 6.4%; in test [6], 28.1%.

For `O=Nc1c(O)[nH]c2c(Cl)cccc12`, the growth inhibition in test [1] is 0.1%; in test [2], -10.2%; in test [3], -15.2%; in test [4], -20.4%; in test [5] it was -18.2%; in test [6] it was -5.25%.

Regarding `COc1cccc(C(N)C(=O)O)c1` (stereo unspecified), the growth inhibition is -22.9% in test [1]; -16.2% in test [2]; -5.25% in test [3]; -26.2% in test [4]; -12.4% in test [5]; -17.4% in test [6].

For the compound `FCCCCSc1ncnc2nc[nH]c12`, the growth inhibition in test [1] was -25.3%; in test [2], -15.2%; in test [3], -24.7%; in test [4], -33.4%; in test [5], -11.5%; in test [6] it was -17.2%.

For the compound `Cc1ccc(OCc2cccc(Cl)c2)cc1`, the growth inhibition in test [1] was 17.8%; in test [2], -10.4%; in test [3], 2.5%; in test [4], -2.9%; in test [5] it was -42.1%; in test [6], -11.3%.

For the compound `CCOC(C)C1C2CCCCC21` (stereo unspecified), the growth inhibition was 2.1% in test [1]; 0.75% in test [2]; 6.2% in test [3]; -54% in test [4]; 4.85% in test [5]; 8.75% in test [6].

For `C[CH2][GeH][CH2]C.C[CH2][Ge]([CH2]C)[CH2]C`, the growth inhibition is 95.2% (active) in test [1]; 97% (active) in test [2]; 60.8% in test [3]; 96.5% (active) in test [4]; 96% (active) in test [5]; 94.8% (active) in test [6].

As for `O=C1C=C(Nc2ccc(S(=O)(=O)Nc3ncccn3)cc2)c2ccccc2C1=O`, the growth inhibition is 27.4% in test [1]; 41.5% in test [2]; 50.1% in test [3]; 30.8% in test [4]; 18.9% in test [5]; 44.6% in test [6].

For the compound `O=C1/C(=C/c2ccc(F)cc2)CC/C1=C\c1ccc(F)cc1`, the growth inhibition in test [1] is -10.5%; in test [2], -12.1%; in test [3], -2.85%; in test [4], -2.55%; in test [5] it was -13.8%; in test [6] it was -9.3%.

As to `O=C1C=C(NCCc2ccccc2)c2ccccc2C1=O`, the growth inhibition in test [1] was 38.5%; in test [2], -8.6%; in test [3] it was 16.6%; in test [4], 9.15%; in test [5], 40.4%; in test [6] it was -5.1%.

For `CC(NC(=O)C(N)CC(=O)O)NC(=O)N(C)C(C)(C)C` (stereo unspecified), the growth inhibition in test [1] was -8.5%; in test [2] it was 1.75%; in test [3], 2.1%; in test [4], 2.65%; in test [5] it was 25.4%; in test [6], -44.2%.

On to `OCC1OC(n2nc(-c3ccccc3)nc2-c2cnccn2)C(O)C(O)C1O` (stereo unspecified), for which the growth inhibition in test [1] was -37.4%; in test [2], -35.8%; in test [3], -31.4%; in test [4], 3.65%; in test [5], -46.1%; in test [6], -43.5%.
